“And” between values parts separate entries of the source, which are not always exact repeats. Equal values may be shown once. The source made the active and inactive calls. Unless noted, no stated cut-off is given here; in the data, active means parasite load remaining mostly below about 12% (no sharp cut-off); inactive means mostly above about 10%.
What was measured:
[1] = P. berghei load reduction in hepatocytes – cell-based, HepG2, luciferase luminescence, HepG2 viability, primary screen (AID 624349);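 further: 100% = mean of DMSO negative control wells on the same plate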; conditions: P. berghei liver stage in HepG2, luciferase luminescence, concentration not given here; parasite load remaining: stronger effect = lower value; viability: measured here: HepG2 viability without parasites
[2] = Wnt pathway potentiators raising nuclear beta-catenin – imaging, WNT3A-conditioned medium, mouse C2C12, NPC library, primary screen (AID 1117326; in the data active means nuclear beta-catenin stimulation mostly above about 4.2%, no sharp cut-off; inactive means mostly below about 10%; further: reference of the scale not given here); conditions: stronger effect = higher value
[3] = stimulators of insulin release from INS-1E, primary screen, cell-based, 5 mM glucose, NPC library (AID 1117329;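 active means compound raises insulin release from rat beta cells at 5 mM glucose, no numeric limit stated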; further: reference of the scale not given here); conditions: rat INS-1E insulin secretion, at 10 µM, stronger effect = higher value
[4] = growth inhibition of GSK3B-pretreated HCT116 cells – cell-based, CellTiter-Glo, 0.2 to 20 µM (AID 1117336;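 active means compounds lowering colon cancer cell viability after pretreatment blocking the GSK3B kinase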); conditions: HCT116 viability after GSK3B inhibitor, at 20 µM, stronger effect = higher value
[5] = inhibition of endothelial tube formation, primary screen, imaging, VEGF stimulated, CD31 staining, tube area, NPC library (AID 1117340;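 active means compound that reduces growth-factor-driven endothelial tube area in a mixed cell culture, no cutoff stated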); conditions: VEGF-stimulated ADSC/ECFC co-culture, at 10 µM, stronger effect = higher value
[6] = GLP1 release stimulators, primary, NCI-H716, NPC library (AID 1117341;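 active means compound raises GLP1 secretion from the human gut endocrine cells, with no numeric limit stated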; further: reference of the scale not given here); conditions: NCI-H716 cells, at 10 µM, stronger effect = higher value
[7] = HCT116 colon cancer cell growth inhibition, primary screen, CellTiter-Glo luminescence, NPC library (AID 1117342;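 active means compounds that lower survival of HCT116 colon cancer cells in the luminescence readout, no numeric limit stated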); conditions: at 20 µM (top of the series)
[8] = reduced SW480 viability measured with CellTiter-Glo, NPC library, primary (AID 1117343;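 active means compounds that lower viability of the colon cancer cells in the luminescence readout, with no numeric limit stated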); conditions: CellTiter-Glo luminescence; at 20 µM (top of the series)
[9] = NPC library primary testing for decreased DLD-1 cell viability via CellTiter-Glo (AID 1117346;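 active means compounds that lower survival of DLD-1 colon cancer cells in the luminescence readout, no cutoff given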); conditions: DLD-1 viability, CellTiter-Glo luminescence; at 20 µM (top of the series)
[10] = target: 6-phosphogluconate dehydrogenase, decarboxylating (Homo sapiens) (UniProt P52209); experiment: inhibition of human phosphogluconate dehydrogenase – biochemical, recombinant enzyme, NADPH absorbance, primary screen (AID 1159550;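 active means at least 20% inhibition of 6-phosphogluconate dehydrogenase activity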); conditions: recombinant 6PGD, NADPH absorbance 341 nm; at 10 µM; stronger effect = higher value
Sequence of 6-phosphogluconate dehydrogenase, decarboxylating (Homo sapiens) (P52209 whole entry, looked up): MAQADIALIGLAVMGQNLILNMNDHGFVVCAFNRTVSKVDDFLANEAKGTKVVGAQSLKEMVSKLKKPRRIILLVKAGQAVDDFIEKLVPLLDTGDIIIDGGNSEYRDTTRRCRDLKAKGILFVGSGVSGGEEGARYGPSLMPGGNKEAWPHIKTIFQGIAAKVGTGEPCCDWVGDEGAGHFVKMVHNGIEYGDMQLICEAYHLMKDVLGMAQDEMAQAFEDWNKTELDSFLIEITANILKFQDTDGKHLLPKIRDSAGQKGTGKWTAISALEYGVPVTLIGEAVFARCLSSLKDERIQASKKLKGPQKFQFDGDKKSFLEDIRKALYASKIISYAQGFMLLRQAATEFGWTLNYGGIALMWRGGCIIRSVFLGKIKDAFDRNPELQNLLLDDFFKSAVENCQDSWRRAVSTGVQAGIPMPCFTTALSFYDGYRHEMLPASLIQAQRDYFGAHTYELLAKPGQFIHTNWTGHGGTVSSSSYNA

Cn1c([N+](=O)[O-])cnc1COC(N)=O
101% and 70.6% and 91.7%: viability [1]
inactive: parasite load remaining [1] 74.3% and 117% and 35.4% | nuclear beta-catenin stimulation ([2]; at 10 µM) 0.1% | insulin secretion stimulation [3] -4.5% | viability decrease [4] -8.4% | tube area decrease [5] 6.2% | GLP1 secretion stimulation [6] 0.7% | inhibition of viability [7] -2.4% | viability decrease (inhibition) [8] -4.9% | viability decrease (inhibition) [9] -13.8% | inhibition [10] -20.2%
0.6%: nuclear beta-catenin stimulation ([2]; stimulation, at 2 µM)

O=C(O)CCNC(=O)c1ccccc1
88.4%: viability [1]
0.2%: nuclear beta-catenin stimulation ([2]; stimulation, at 2 µM)
inactive: parasite load remaining [1] 140% | nuclear beta-catenin stimulation ([2]; at 10 µM) 3.5% | insulin secretion stimulation [3] -1% | viability decrease [4] 6.3% | tube area decrease [5] -2% | GLP1 secretion stimulation [6] -0.3% | inhibition of viability [7] -7.2% | viability decrease (inhibition) [8] -1.3% | viability decrease (inhibition) [9] 6.4% | inhibition [10] 2.23%

OC[C@H]1O[C@@H](O[C@@H]2[C@@H](CO)O[C@](O)(CO)[C@H]2O)[C@H](O)[C@@H](O)[C@H]1O
inactive: parasite load remaining [1] 106% and 22.7% | nuclear beta-catenin stimulation ([2]; at 10 µM) 2.4% | insulin secretion stimulation [3] 0.5% | viability decrease [4] -11.1% | tube area decrease [5] -2.5% | GLP1 secretion stimulation [6] 0.8% | inhibition of viability [7] 10% | viability decrease (inhibition) [9] -4.2% | inhibition [10] 0.0837%
76.4% and 96.6%: viability [1]
1.6%: nuclear beta-catenin stimulation ([2]; stimulation, at 2 µM)
active: viability decrease (inhibition) [8] 86.9%

Cc1cc2nc3c(=O)[nH]c(=O)nc-3n(C[C@H](O)[C@H](O)[C@H](O)CO)c2cc1C
99.8%: viability [1]
2.2%: nuclear beta-catenin stimulation ([2]; stimulation, at 2 µM)
inactive: parasite load remaining [1] 147% | nuclear beta-catenin stimulation ([2]; at 10 µM) 4.5% | insulin secretion stimulation [3] 0.9% | viability decrease [4] -45.7% | tube area decrease [5] 36.1% | GLP1 secretion stimulation [6] -0.4% | inhibition of viability [7] 0.1% | viability decrease (inhibition) [8] 11.1% | viability decrease (inhibition) [9] -5.4% | inhibition [10] -2.13%

O=c1ccc2ccccc2o1
inactive: parasite load remaining [1] 71% | nuclear beta-catenin stimulation ([2]; at 10 µM) -0.2% | insulin secretion stimulation [3] -1.8% | viability decrease [4] 3.65% | tube area decrease [5] -29.2% | GLP1 secretion stimulation [6] 2.9% | inhibition of viability [7] 12.6% | viability decrease (inhibition) [8] 19.6% | viability decrease (inhibition) [9] 6% | inhibition [10] -18.6%
-0.6%: nuclear beta-catenin stimulation ([2]; stimulation, at 2 µM)
94.5%: viability [1]

CC(C(=O)O)c1ccc(C(=O)c2cccs2)cc1 (configuration not stated)
inactive: parasite load remaining [1] 81.3% and 117% and 42.2% | nuclear beta-catenin stimulation ([2]; at 10 µM) -2.4% | insulin secretion stimulation [3] 1.8% | viability decrease [4] -5.4% | tube area decrease [5] -3.5% | GLP1 secretion stimulation [6] -3.9% | inhibition of viability [7] 0.8% | viability decrease (inhibition) [8] -1.2% | viability decrease (inhibition) [9] 0% | inhibition [10] -2.86%
105% and 68.4% and 94.1%: viability [1]
-0.7%: nuclear beta-catenin stimulation ([2]; stimulation, at 2 µM)

Cc1cc(O)cc(C)c1Cl
inactive: parasite load remaining [1] 69.1% and 37.2% | nuclear beta-catenin stimulation ([2]; at 10 µM) -0.1% | insulin secretion stimulation [3] 2% | viability decrease [4] -11% | tube area decrease [5] -5.3% | GLP1 secretion stimulation [6] -2% | inhibition of viability [7] 18.1% | viability decrease (inhibition) [8] 28.5% | viability decrease (inhibition) [9] 9.3% | inhibition [10] 0.336%
2%: nuclear beta-catenin stimulation ([2]; stimulation, at 2 µM)
76.7% and 78.6%: viability [1]

CCCCCC(C)N (configuration not stated)
77.1% and 86.1%: viability [1]
3.7%: nuclear beta-catenin stimulation ([2]; stimulation, at 2 µM)
inactive: parasite load remaining [1] 115% and 42.4% | nuclear beta-catenin stimulation ([2]; at 10 µM) 1.8% | insulin secretion stimulation [3] 3.3% | viability decrease [4] 11.8% | tube area decrease [5] 4.3% | GLP1 secretion stimulation [6] 0% | inhibition of viability [7] -3.73% | viability decrease (inhibition) [8] -37.6% | viability decrease (inhibition) [9] 1.5% | inhibition [10] -7.17%

COc1ccc2cc3[n+](cc2c1OC)CCc1cc2c(cc1-3)OCO2
inactive: parasite load remaining [1] 31.4% and 124% and 72.9% | nuclear beta-catenin stimulation ([2]; at 10 µM) 0.6% | insulin secretion stimulation [3] 1.05% | GLP1 secretion stimulation [6] 0.3% | viability decrease (inhibition) [8] 33.2% | inhibition [10] 10.3%
0%: nuclear beta-catenin stimulation ([2]; stimulation, at 2 µM)
active: viability decrease [4] 57.5% | tube area decrease [5] 57.3% | inhibition of viability [7] 84% | viability decrease (inhibition) [9] 62.7%
103% and 67.6% and 82.6%: viability [1]

COc1ccc(C(=O)c2ccccc2O)c(O)c1
inactive: parasite load remaining [1] 83.1% and 102% and 55.6% | nuclear beta-catenin stimulation ([2]; at 10 µM) 1.1% | insulin secretion stimulation [3] -0.5% | viability decrease [4] -1.1% | tube area decrease [5] 1.6% | GLP1 secretion stimulation [6] -1.5% | inhibition of viability [7] -9.15% | viability decrease (inhibition) [8] 1.6% | viability decrease (inhibition) [9] -1.5% | inhibition [10] 11.7%
96.9% and 79.4% and 89.9%: viability [1]
0.4%: nuclear beta-catenin stimulation ([2]; stimulation, at 2 µM)

O=C(O)[C@@H]1[C@H]2C[C@H]3c4[nH]c5ccccc5c4CCN3C[C@@H]2CC[C@@H]1O
104% and 83.6%: viability [1]
1.8%: nuclear beta-catenin stimulation ([2]; stimulation, at 2 µM)
inactive: parasite load remaining [1] 106% and 85.7% | nuclear beta-catenin stimulation ([2]; at 10 µM) 0.4% | insulin secretion stimulation [3] -0.3% | viability decrease [4] -25.2% | tube area decrease [5] 9.1% | GLP1 secretion stimulation [6] 0.3% | inhibition of viability [7] -4.53% | viability decrease (inhibition) [8] 13% | viability decrease (inhibition) [9] -18.9% | inhibition [10] 2.44%
